# Reference: PubChem BioAssay (EPA / NIEHS)
# Records with an inconclusive call do not appear. Calls of active or inactive are those of the source. How the source made its calls, unless noted: active means hit-call score of the fitted dose curve at least 0.9, where 1 is the maximum; inactive means score below 0.9.
# Assays:
# [1] = system: Sodium/Iodide Symporter (NIS), SLC5A5 (gene 6528); test: CPHEA_Stoker_NIS_Inhibition_RAIU: CPHEA's Radioactive Iodide Uptake (RAIU) Assay for Sodium/Iodide Symporter (NIS) Inhibition, Stoker and Laws Labs (AID 2283841; active means hit-call score of the fitted dose curve at least 0.9, where 1 is the maximum)
# Summary of the method: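 HEK293T cells stably expressing human NIS (hNIS-HEK293T-EPA) were exposed to test chemicals at 0.001–100uM (0.5% final DMSO) with 125I at a final 329pM in HBSS/10mM HEPES pH 7.4. After 2 hours at room temperature and ice-cold washes, intracellular 125I was counted as CPM and normalized to DMSO wells.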
# [2] = CPHEA_Stoker_NIS_Cytotoxicity: Cytotoxicity Assessment for CPHEA's Radioactive Iodide Uptake (RAIU) Assay for Sodium/Iodide Symporter (NIS) Inhibition, Stoker and Laws Labs (AID 2283897; active means hit-call score of the fitted dose curve at least 0.9, where 1 is the maximum)
# Summary of the method: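 hNIS-HEK293T-EPA human kidney cells were exposed for 2 hours at room temperature to test chemicals (0.001–100uM, 0.5% final DMSO) in HEPES-buffered HBSS, pH 7.4. Viability was read as ATP content by luciferase bioluminescence, loss of signal versus DMSO.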
# [3] = CEETOX_H295R_11DCORT_noMTC: CeeTox H295R High-throughput Steroidogenesis Assay for 11-Deoxycortisol (11DCORT), maximum tolerated concentration (MTC) filtered results only (AID 2283911); details: actives raise or lower the signal
# Summary of the method: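 Steroidogenesis was stimulated in H295R cells with 10 uM forskolin for 48 h before a 48 h chemical exposure. Secreted 11-deoxycortisol was measured by tandem mass spectrometry and fitted bidirectionally against DMSO controls.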
# [4] = CEETOX_H295R_OHPREG_noMTC: CeeTox H295R High-throughput Steroidogenesis Assay for OH-Pregnenolone (OHPREG), maximum tolerated concentration (MTC) filtered results only (AID 2283912); details: actives raise or lower the signal
# Summary of the method: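 Medium 17alpha-hydroxypregnenolone quantified by reverse-phase HPLC-MS/MS after 48 h chemical exposure of forskolin-prestimulated (10 uM, 48 h) H295R, 0.1% DMSO final. Fitting bidirectional relative to DMSO; no maximum-tolerated-concentration filtering applied.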
# [5] = CEETOX_H295R_OHPROG_noMTC: CeeTox H295R High-throughput Steroidogenesis Assay for OH-Progesterone (OHPROG), maximum tolerated concentration (MTC) filtered results only (AID 2283914); details: actives raise or lower the signal
# Summary of the method: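 After 48 h forskolin (10 uM) prestimulation, H295R adrenal cells received test chemical in 0.1% DMSO for 48 h. Medium 17alpha-hydroxyprogesterone was MTBE-extracted and measured by HPLC-MS/MS; gain or loss relative to DMSO, no MTT-based MTC filtering.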
# [6] = CEETOX_H295R_CORTISOL_noMTC: CeeTox H295R High-throughput Steroidogenesis Assay for Cortisol, maximum tolerated concentration (MTC) filtered results only (AID 2283916); details: actives raise or lower the signal
# Summary of the method: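 Cortisol secretion measured by LC-MS/MS after 48 h chemical treatment (final 0.1% DMSO) of forskolin-primed (10 uM, 48 h) H295R cells; gain or loss fitted relative to DMSO, without maximum-tolerated-concentration filtering.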
# [7] = CEETOX_H295R_CORTIC_noMTC: CeeTox H295R High-throughput Steroidogenesis Assay for Corticosterone (CORTIC), maximum tolerated concentration (MTC) filtered results only (AID 2283917); details: actives raise or lower the signal
# Summary of the method: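 Human adrenal H295R cells were prestimulated 48 h with 10 uM forskolin, then exposed 48 h to chemical in 0.1% DMSO. Medium corticosterone was MTBE-extracted and quantified by HPLC-MS/MS; bidirectional fits versus DMSO, concentrations not MTC-filtered.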
# [8] = CEETOX_H295R_DOC_noMTC: CeeTox H295R High-throughput Steroidogenesis Assay for DOC, maximum tolerated concentration (MTC) filtered results only (AID 2283918); details: actives raise or lower the signal
# Summary of the method: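 11-Deoxycorticosterone secreted by human adrenal H295R cells quantified by HPLC-MS/MS after 48 h chemical exposure (0.1% DMSO), following 48 h 10 uM forskolin prestimulation. Concentrations not filtered by MTT-derived MTC; bidirectional fitting.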
# [9] = CEETOX_H295R_PROG_noMTC: CeeTox H295R High-throughput Steroidogenesis Assay for Progesterone (PROG), maximum tolerated concentration (MTC) filtered results only (AID 2283920); details: actives raise or lower the signal
# Summary of the method: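 Progesterone secreted into medium was measured by HPLC-MS/MS after MTBE extraction, following 48 h chemical exposure (0.1% DMSO) of forskolin-prestimulated (10 uM, 48 h) H295R adrenal cells. Gain or loss fitted against DMSO; no MTC filtering.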
# [10] = biological target: human Thyroid hormone Receptor beta (TRb), THRB (gene 7068) (UniProt P10828); test: ATG_hTRb_XSP2: Attagene TRANS-FACTORIAL Multi-Species (XSP2) HepG2 Assay for human Thyroid hormone Receptor beta (TRb) (AID 2283840; active means hit-call score of the fitted dose curve at least 0.9, where 1 is the maximum;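 further: actives raise reporter mRNA so potency reflects agonist-like gain of signal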)
# Summary of the method: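 Transient transfection of human HepG2 with multi-species NR-Gal4/GAL4-UAS reporter constructs; 24 h compound treatment; RNA isolation, reverse transcription, PCR and HpaI digest; capillary electrophoresis of labeled fragments; activity fitted upward versus DMSO.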
# [11] = CEETOX_H295R_ANDR_noMTC: CeeTox H295R High-throughput Steroidogenesis Assay for Androstenedione (ANDR), maximum tolerated concentration (MTC) filtered results only (AID 2283915); details: actives raise or lower the signal
# Summary of the method: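 Androstenedione secreted into medium was measured by LC-MS/MS after MTBE extraction. Human adrenal H295R cells received 10 uM forskolin for 48 h before 48 h chemical exposure (0.1% DMSO). Gain or loss fitted against DMSO, including concentrations above the MTT-derived MTC.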
# [12] = CEETOX_H295R_ESTRADIOL_noMTC: CeeTox H295R High-throughput Steroidogenesis Assay for Estradiol, maximum tolerated concentration (MTC) filtered results only (AID 2283919); details: actives raise or lower the signal
# Summary of the method: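 Readout: dansyl-derivatized estradiol quantified by LC-MS/MS in medium from H295R cells dosed 48 h (0.1% DMSO) following 48 h forskolin (10 uM) prestimulation. Gain or loss of signal fitted against DMSO; no MTC filtering applied.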
# [13] = CEETOX_H295R_ESTRONE_noMTC: CeeTox H295R High-throughput Steroidogenesis Assay for Estrone, maximum tolerated concentration (MTC) filtered results only (AID 2283921); details: actives raise or lower the signal
# Summary of the method: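 Estrone in spent medium, quantified by tandem MS following dansyl chloride derivatization, after 48 h chemical exposure (0.1% DMSO) of forskolin-prestimulated (10 uM, 48 h) H295R cells; concentrations not MTC-filtered, bidirectional fit against DMSO.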
# [14] = CEETOX_H295R_TESTO_noMTC: CeeTox H295R High-throughput Steroidogenesis Assay for Testosterone (TESTO), maximum tolerated concentration (MTC) filtered results only (AID 2283924); details: actives raise or lower the signal
# Summary of the method: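 Medium testosterone, measured by HPLC-MS/MS after liquid-liquid extraction, was fitted in both directions relative to DMSO without MTC filtering. Adrenal H295R cells received 48 h chemical exposure (0.1% DMSO final) after 48 h forskolin (10 uM) prestimulation; viability by MTT.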
# human Thyroid hormone Receptor beta (TRb), THRB (gene 7068), sequence (P10828 whole entry, looked up, the tested form may be a part): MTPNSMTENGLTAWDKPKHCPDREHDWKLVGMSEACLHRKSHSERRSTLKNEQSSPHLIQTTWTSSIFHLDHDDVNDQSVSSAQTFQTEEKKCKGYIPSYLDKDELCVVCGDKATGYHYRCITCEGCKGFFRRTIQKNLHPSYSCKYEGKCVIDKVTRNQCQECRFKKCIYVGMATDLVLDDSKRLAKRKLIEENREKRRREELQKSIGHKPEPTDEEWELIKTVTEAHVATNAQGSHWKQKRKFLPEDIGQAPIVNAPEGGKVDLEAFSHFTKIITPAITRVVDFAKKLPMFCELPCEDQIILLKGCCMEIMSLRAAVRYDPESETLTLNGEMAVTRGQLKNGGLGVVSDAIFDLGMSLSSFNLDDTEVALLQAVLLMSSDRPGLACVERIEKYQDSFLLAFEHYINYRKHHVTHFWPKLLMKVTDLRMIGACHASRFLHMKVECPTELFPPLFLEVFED
compound,measurement,setting,value
NC(=O)N1c2ccccc2C=Cc2ccccc21,outcome,[1],inactive
same,outcome,[2],inactive
CCCCCCCCCCCCCCCCOS(=O)(=O)O,outcome,[2],inactive
O=S(=O)(O)c1ccc(N=Nc2c(O)ccc3cc(S(=O)(=O)O)ccc23)cc1,outcome,[3],inactive
same,outcome,[4],inactive
same,outcome,[5],inactive
same,outcome,[6],inactive
same,outcome,[7],inactive
same,outcome,[8],inactive
same,outcome,[9],inactive
CCCCN1C(=O)[C@@H]([C@H](O)C2CCCCC2)NC(=O)C12CCN(Cc1ccc(Oc3ccc(C(=O)O)cc3)cc1)CC2,outcome,[2],inactive
CCN(CC)C(=S)SSC(=S)N(CC)CC,outcome,[10],inactive
same,outcome,[1],inactive
same,outcome,[2],inactive
Cc1nc(-c2ccccn2)ncc1C(=O)Nn1cc(C)c2cc(F)ccc21,AC50,[3],13.2 µM (active)
same,AC50,[4],4.1 µM (active)
same,AC50,[5],8.28 µM (active)
same,AC50,[11],22.5 µM (active)
same,AC50,[6],12.7 µM (active)
same,AC50,[7],9.57 µM (active)
same,AC50,[8],5.19 µM (active)
same,outcome,[12],inactive
same,AC50,[9],3.34 µM (active)
same,outcome,[13],inactive
same,AC50,[14],11.5 µM (active)
